# Hit rate of the full screen: of about 1,300 compounds, about 25 (2%) were called active. Inconclusive results (about 9%) are left out. This excerpt belongs to a sample that is enriched for actives. Values without a mark were called inactive. Calls follow the shape of the dose curve; as a rule, active = well fitted activation curve with a large enough effect; inconclusive = small, poorly fitted or top-dose-only effect; inactive = flat fitted curve, though single readings scatter.
# Target: Glucagon-like peptide 1 receptor (Homo sapiens) (UniProt P43220)
# Test: qHTS of GLP-1 Receptor Agonists: Hit Validation; as to activation: % of control where 0% means no effect
# Conditions: HEK293 GLP-1R, cAMP-response luciferase, 4-6 h; series mostly up to 46.1 µM; activation: at the top concentration
# Excerpt: The overall goal of this project was to develop a novel assay for discovering small molecule ligands for class B1 G protein-coupled receptors (GPCRs). Very few agonists (or inverse agonists) with generally weak activity for this entire group of physiologically important receptors are known to date. To establish proof-of-principle that this critical bottleneck can be overcome with a suitable screening approach, our studies focused on the class B1 receptor for glucagon-like peptide-1 (GLP-1R), a potential therapeutic target for diabetes and neurodegenerative disease. The assay was developed in a "mix and measure" format using a cell-based functional readout. Toward this goal, stably transfected HEK293 cell clones were established that co-express (i) a cAMP-responsive luciferase reporter gene, and (ii) GLP-1Rs that upon ligand interaction either stimulate (agonists) or inhibit (inverse agonists) luciferase activity. In different cell lines to be used for screening, expressed GLP-1Rs are specifically optimized for high sensitivity detection of either weak agonists (hypersensitive receptor) or inverse agonists (constitutively active receptor mutant). In addition, control cell lines were developed that express either the cAMP-responsive reporter gene without recombinant GLP-1Rs (enabling initial exclusion of GLP-1R independent effects of candidate probes), or the reporter gene together with wild type GLP-1Rs (for confirmation of probe activity at this receptor), or the reporter gene in combination with the constitutively active orphan receptor GPR119 (enabling initial exclusion of GLP-1R independent inhibitory effects of candidate inverse agonists). To that end, this assay was optimized for 1536-well format and screened against the MLSMR. NIH Molecular Libraries Probe Production Network [MLPCN] NIH Chemical Genomics Center [NCGC] Grant: NS064851 PI Name: Martin Beinborn, Tufts Medical Center
# In a white solid 1536-well plate, 6 uL of cells are dispensed in DMEM without phenol red, 10% Nu serum, and 1% pen-strep medium. The plates are then incubated for 12 hours at 37 deg C at 5% CO2 before 23 nL of compounds are added. After a 4-6 hr incubation at37 deg C and 5% CO2, 3 uL of detection reagent are added and after a 12 min incubation at RT, a luminescent read is obtained on the ViewLux.
# Potency is read from the fitted curve at half-maximal effect.
# Sequence of Glucagon-like peptide 1 receptor (Homo sapiens) (P43220 whole entry, looked up): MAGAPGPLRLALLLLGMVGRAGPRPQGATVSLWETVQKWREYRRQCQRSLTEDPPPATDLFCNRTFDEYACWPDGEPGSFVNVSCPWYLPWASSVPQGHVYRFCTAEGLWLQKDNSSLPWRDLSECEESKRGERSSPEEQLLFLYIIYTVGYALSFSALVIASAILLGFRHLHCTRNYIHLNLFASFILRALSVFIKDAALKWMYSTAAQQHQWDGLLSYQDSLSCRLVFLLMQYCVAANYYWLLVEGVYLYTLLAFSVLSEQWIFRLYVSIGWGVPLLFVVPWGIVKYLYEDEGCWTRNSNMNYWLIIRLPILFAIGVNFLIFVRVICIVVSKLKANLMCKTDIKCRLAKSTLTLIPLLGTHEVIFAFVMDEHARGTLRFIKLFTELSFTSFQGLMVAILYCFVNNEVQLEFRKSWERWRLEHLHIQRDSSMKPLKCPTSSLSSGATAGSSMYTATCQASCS
Structure (SMILES),activation [%],Potency
COc1ccc(-c2nc(C#N)c(NCc3ccc(C)cc3)o2)cc1OC,26.6,
Cc1ccc(CNCCCSc2ncccn2)cc1,17.6,
COc1ccc([N+](=O)[O-])cc1NS(=O)(=O)c1cc(C(=O)N2CCN(C)CC2)ccc1OC,2.19,
Cc1nc2cc(-c3cccc(F)c3)nn2c(N2CCN(C(=O)c3ccco3)CC2)c1C,16.2,
COc1ccc(C2=Nn3c(nnc3-c3ccccc3Cl)SC2)cc1OC1CCOC1 (stereo unspecified),,13 µM (active)
COc1ccc(C2=NN(C(C)=O)C(c3cccs3)C2)cc1OC (stereo unspecified),14.1,
CCOC(=O)c1c(NC2OC(=O)c3c2ccc(OC)c3OC)sc(C(=O)OC(C)(C)C)c1C (stereo unspecified),10.4,
CCN(CC)CC(=O)Nc1scc2c1c(=O)oc1ccccc12,,8.2 µM (active)
COc1cc(-c2nc(Cc3ccccc3Cl)no2)cc(OC)c1OC,4.3,
COc1ccc(-c2nnc(OCc3nc4ccccc4n3C)c3ccccc23)cc1,18.7,
CCOC(=O)C1=C(COC(=O)c2cc(S(=O)(=O)N3CCOCC3)ccc2F)NC(=O)NC1C (stereo unspecified),20.7,
CCOCCCn1c(=NC(=O)c2cccnc2)c(C(=O)OCC)cc2c(=O)n3ccccc3nc21,1.76,
COCCCNC(=S)N/N=C/c1ccc2ccccc2c1,2.83,
COCc1cc(C)nc2sc(C(=O)OC(C)C)c(N)c12,6.32,
COc1ccc(OC)c(-c2nnc3n2N=C(c2ccc(OC)c(OC)c2)CS3)c1,,1.64 µM (active)
CCOC(=O)n1c(=O)n(Cc2ccccc2Cl)c2ccccc21,3.3,
CCOC(=O)c1c(C)[nH]c2cc(Br)c(O)cc12,11.9,
COc1ccc(C2=Nn3c(nnc3-c3ccccc3)SC2)cc1OC,19.1,
O=C(NC1CCCCCC1)C(=O)NC1CC1,-0.58,
CCn1nc(NC(=O)c2ccco2)c2cc3cc(C)ccc3nc21,0.893,
CSc1nnc(C)c(/C=C/Nc2ccc(F)cc2)n1,12.1,
COc1ccc(Cn2c(SCC#N)nc3ccc(N4CCOCC4)cc3c2=O)cc1,19.6,
COc1ccc(-c2cc(NC=O)c3ncc(-c4ccc(OC)c(OC)c4)n3c2)cc1,,18.4 µM (active)
CC(=NNC(=S)Nc1ccc(C)cc1)c1ccccn1,24.4,

Structure (SMILES),activation [%],Potency
Fc1ccccc1COc1ccc(Br)cc1CNCc1cccnc1,0.917,
CC1(c2ccccc2)NC(=O)N(CC(=O)NNC(=O)c2ccccc2F)C1=O (stereo unspecified),-0.706,
COc1ccc(-c2cc(=O)[nH]c(NCc3ccccc3)n2)cc1,6.89,
CCOC(=O)c1c(NC(=O)COC)sc(C)c1C,3.9,
COc1ccc(-c2nn3c(COc4ccccc4)nnc3s2)cc1OC,28.5,
c1coc(Cn2c(-c3ccco3)nc3ccccc32)c1,-0.487,
O=[N+]([O-])c1cnccc1NC1CCCCC1,3.34,
CCOC(=O)C1CCCN(C2=NC(=O)/C(=C/c3ccc(O)c(OCC)c3)S2)C1 (stereo unspecified),11.7,
C/C(=N\Nc1nc2ccccc2[nH]1)c1ccc(C)o1,-0.323,
N#Cc1c(-c2ccc(F)cc2)noc1N,-0.686,
COc1cc2c(cc1OC)/C(=C/C(=O)N1CCOCC1)NC(C)(C)C2,12.9,
C=CCOc1ccc(CNc2nccs2)cc1OCC,0.231,
COc1ccc(C)cc1N(C(=O)c1snc(C(N)=O)c1N)C(C(=O)NC1CCCCC1)c1ccc(C)o1 (stereo unspecified),-0.356,
CCOc1ncccc1C(=O)OCc1ccc(C(=O)OC)o1,3.21,
CCSc1cc(C)nc2c(-c3ccccc3)c(C)nn12,4.39,
COc1ccc(CNC(=O)c2cccc3c(-c4cnn(C)c4)coc23)cc1OC,18.7,
CCOC(=O)c1c(C)[nH]c(C)c1C(=O)COC(=O)c1sccc1C,0.504,
O=C(Nc1ccccc1)OCc1cc(-c2ccccc2Cl)on1,4.56,
CC(=O)c1cccc(Nc2nc(=O)c3cccnc3s2)c1,3.72,
COc1ccc(C(=O)Cc2ccccc2)cc1OC,1.93,
COc1ccc(S(=O)(=O)N(C)C)cc1NC(=O)c1ccc(OCC(=O)N2CCOCC2)c(OC)c1,0.301,
COCCN(Cc1ccccc1)C(=O)c1cc(-c2ccc(OC)c(OC)c2)nc2ccccc12,23.1,
CC1CN(c2nc(N(C)c3ccccc3)nc(N)c2[N+](=O)[O-])CC(C)O1 (stereo unspecified),4.07,
Nc1nc2sc3c(c2c(=O)s1)CCCC3,19.1,

Structure (SMILES),activation [%],Potency
CC(C)Cn1cnc2c(SCc3ccccc3F)nc(N)nc21,5.83,
COCc1cccc(-c2csc(C(C)(O)c3cccc(F)c3)n2)c1 (stereo unspecified),0.448,
COc1ccc(N(CC(=O)N/N=C/c2ccc(OC)c(OC)c2)S(=O)(=O)c2ccccc2)cc1,22.5,
OC(c1ccccc1)c1nc(-c2ccccc2)cs1 (stereo unspecified),-0.205,
CCC(C)Nc1nc(N)c([N+](=O)[O-])c(Nc2ccccc2OC)n1 (stereo unspecified),25.2,
CC(=O)Nc1nc(CC(C)C)cc2c1c(=O)oc1ccccc12,-0.314,
COc1ccc(CN(C)Cc2nc(Cc3ccccc3Cl)no2)cc1OC,,16.4 µM (active)
COc1ccc(C(=O)c2cc([N+](=O)[O-])ccc2N2CCOCC2)cc1,9.91,
Clc1ccccc1Nc1nc(NCC2CC2)nc2ccsc12,4.99,
OCCNc1nc(-c2ccccc2)c2cc(Cl)ccc2n1,15.5,
COC(=O)c1ccc(Cn2nc(-c3cc(C)ccc3C)ccc2=O)cc1,1.3,
Nc1nnc(-c2cn(-c3ccccc3)nc2-c2ccccc2)o1,,5.17 µM (active)
CC(=O)NC1(c2ccccc2)CCN(c2cc(C)nc(-c3ccccc3)n2)CC1,14.2,
O=C(NCc1cccs1)c1cccc2c(-c3cccnc3)coc12,,9.2 µM (active)
COc1ccc(OC)c(/C=N/n2c(-c3n[nH]c4c3CCC4)n[nH]c2=S)c1,-1.33,
O=c1[nH]n(CC2COC3(CCCCC3)O2)c(=O)c2ccccc12 (stereo unspecified),5.01,
Cc1nn(-c2ccccc2)c(Cl)c1/C=N/NC(N)=O,18.9,
CC1Cc2cc(S(=O)(=O)N3CCCC(C(=O)N4CCCCC4)C3)ccc2N1C(=O)C1CC1 (stereo unspecified),10.9,
COc1cccc(OCCNc2cc(N3CCOCC3)ccc2[N+](=O)[O-])c1,23,
CCOC(=O)c1nnn(-c2nonc2N)c1-c1cccs1,-0.622,
COc1ccc(C2CC(c3ccc(OC)c(OC)c3)=NN2C(=O)c2ccccc2)cc1 (stereo unspecified),28,
Cc1nc(N2CCOCC2)c2c(C)c(C(=O)Nc3ccccc3C(F)(F)F)sc2n1,5.01,
CCc1ccc(C(=O)COC(=O)c2cc([N+](=O)[O-])ccc2N2CCOCC2)cc1,14.8,

# — PubChem BioAssay AID743262 (National Center for Advancing Translational Sciences (NCATS), 2014)
